Hits are enriched below; roughly 11% of the tested compounds scored in any of these assays.
PNC assembly inh: High Content Assay for Compounds that inhibit the Assembly of the Perinucleolar Compartment; hit rate 3.1% among 140,000; PC3M PTB-GFP, PNC prevalence imaging, 16 h; stronger effect = lower value; AID 2417, 2010; activity change (PNC), negative = inhibition, % at 10 µM;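 active = readout at or below -70, meaning at least 70% loss of cells showing the perinucleolar compartment, a nuclear body marking cancer cells; inconclusive = readout between -30 and a set limit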;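 also: plate controls were DMSO wells for no effect and camptothecin positive control wells for full effect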
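Read-out is percentage of cells bearing a perinucleolar compartment, from automated 20x imaging of fixed, Hoechst-stained PC3M PTB-GFP cells. Cells were seeded 4 h, then exposed 16 h to compound (23 nl of library stock) in duplicate plates.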
HPGD block: qHTS Assay for Inhibitors of HPGD (15-Hydroxyprostaglandin Dehydrogenase); 15-hydroxyprostaglandin dehydrogenase [NAD(+)] (Homo sapiens), P15428; AID 894, 2007; purified HPGD, NADH fluorescence kinetic, PGE2 substrate; hit rate 4.3% among 150,000; Potency, µM, inactives show at the top dose activity change, negative = inhibition, hits mostly inhibitors; also: potency is read from the fitted curve at half-maximal effect
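NADH formation kinetics: reaction with 30 uM PGE2 and 1 mM NAD+ (final), 20 nM enzyme, Tris-HCl pH 8 with Tween 20, after 15 min compound preincubation at room temperature. Fluorescence change, last versus first of five reads.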
ALDH1A1 inh: qHTS Assay for Inhibitors of Aldehyde Dehydrogenase 1 (ALDH1A1). Aldehyde dehydrogenase 1A1 (Homo sapiens), P00352. Purified ALDH1A1, NADH fluorescence, propionaldehyde substrate. Potency, µM (top dose mostly 75.3 µM), without a hit: top-dose activity, negative = inhibition, hits mostly inhibitors. hit rate 7.3% among 220,000. AID 1030, 2008;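 also: potency is read from the fitted curve at half-maximal effect; plate controls were no enzyme wells and a reference inhibitor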
Target sequence (P00352 whole entry, looked up): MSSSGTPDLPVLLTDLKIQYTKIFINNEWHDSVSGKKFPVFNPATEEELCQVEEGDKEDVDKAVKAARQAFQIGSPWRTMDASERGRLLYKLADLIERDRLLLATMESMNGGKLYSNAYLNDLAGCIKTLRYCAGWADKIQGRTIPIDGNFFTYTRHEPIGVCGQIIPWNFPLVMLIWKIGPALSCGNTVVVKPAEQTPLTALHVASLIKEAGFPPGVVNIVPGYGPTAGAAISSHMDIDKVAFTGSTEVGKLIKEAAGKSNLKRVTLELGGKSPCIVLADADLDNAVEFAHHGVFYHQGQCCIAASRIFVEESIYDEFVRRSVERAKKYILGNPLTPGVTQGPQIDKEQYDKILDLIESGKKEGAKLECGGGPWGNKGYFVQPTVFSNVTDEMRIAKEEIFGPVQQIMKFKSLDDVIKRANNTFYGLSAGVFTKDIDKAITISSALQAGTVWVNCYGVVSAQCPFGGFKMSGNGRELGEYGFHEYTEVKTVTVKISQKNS
* marks the source's active call; other numbers are inactive results; ? = inconclusive; . = no result shown; [ ] = remark or other dose. Unless noted, calls follow the shape of the dose curve; as a rule, active = well fitted inhibition curve with a large enough effect (not every such curve was filed as active); inconclusive = small, poorly fitted or top-dose-only effect, or another doubt; inactive = no such curve, though single readings can be large or run the other way. Unless noted, % is scaled to controls: 0 for no effect and ±100 for the full control effect.

SMILES | PNC assembly inh | HPGD block | ALDH1A1 inh
COC(=O)CSc1nnc([C@H](CC(C)C)NC(=O)OC(C)(C)C)o1 | 2 | -4% | 6%
CCCc1c(C)nc2ccc(OC)cc2c1SCCC(=O)O | ? | ? | -3%
COc1ccc(-c2noc(-c3ccoc3C)n2)cc1 | . | . | 9%
O=C(OCc1nnc(-c2ccccc2)o1)c1ccc(CO)cc1 | . | . | 15%
CN(C)C(=O)c1ccc(-c2nc(NC3CCNCC3)c3ccccc3n2)cc1 | . | . | -12%
CC1=CN2C(=N)/C(=C/c3ccc([N+](=O)[O-])o3)C(=O)N=C2S1 | ? | -28% | 3.5µM*
CCc1c(C)nc2ncnn2c1N1CCC(C(=O)N2CCN(c3ccccc3)CC2)CC1 | -88* | -7% | 3%
Cc1ccccc1N1C(=O)C2ON(c3ccccc3)C(c3cccnc3)C2C1=O (stereo not drawn) | 24 | -8% | -9%
CCn1cc(/C=N\NC(=O)Cc2ccc(Cl)cc2)cn1 | -99* | -4% | 2%
Cc1ccc(S(=O)(=O)/C=C/c2ccccc2)cc1 | -22 | -15% | -4%
O=c1[nH]nc(Cc2ccc(Cl)cc2Cl)c2ccccc12 | -9 | -13% | 1%
O=C(Nc1nc(=S)ss1)c1c(F)cccc1F | -27 | ? | 22µM*
Nc1c(Cl)nc(-c2ccccc2)nc1Cl | . | . | -1%
CCN(CC)S(=O)(=O)c1ccc2nnn(OCC(=O)Nc3cccc(C#N)c3)c2c1 | -24 | -7% | 14µM*
CC(Sc1ccccc1)C(=O)Nc1ccccc1C(=O)N1CCOCC1 (stereo not drawn) | ? | -4% | 4%
S=C(NN=C(C1CC1)C1CC1)Nc1ccccc1 | 22 | -8% | 25µM*
CC(C)(C)c1ccc(S(=O)(=O)NCCc2ccncc2)cc1 | ? | -14% | ?
Cc1ccc(NC(=O)CN2C(=O)N/C(=C/c3ccc(N4CCOCC4)cc3)C2=O)cc1 | ? | -13% | ?
CCCCCCn1c(N)c(C#N)c2ccc([N+](=O)[O-])cc2c1=O | . | . | 6%
COc1ccccc1CN1CCC2(CC1)CCN(S(C)(=O)=O)CC2 | . | 1% | -8%
C=Cc1cccc(C)c1 | . | 1% | 6%
COc1ccc(Cl)c(NCCC(=O)O)c1 | 413 | -14% | 5%
O=C(CSc1ncn(-c2ccccc2)n1)Nc1nc(-c2ccccc2)cs1 | ? | -3% | 3%
CC(C)C(NC(=O)c1ccc(F)cc1)C(=O)Nc1cccnc1 (stereo not drawn) | . | . | 8%
O=C(CSc1ncc(-c2ccc(F)cc2)[nH]1)Nc1cccc(O)c1 | -10 | -11% | ?
SMILES | PNC assembly inh | HPGD block | ALDH1A1 inh
Cc1ccc(O)c(CNc2cccc3cccnc23)c1 | . | . | -6%
Cc1ccc(-c2ccc(=O)n(CC(=O)N3CCN(c4cc(Cl)ccc4C)CC3)n2)cc1 | 11 | -11% | 10%
CC1C(C#N)=C(N)OC2=C1C(=O)CC(C)(C)C2 (stereo not drawn) | -10 | ? | -7%
Cc1ccc(NC(=O)NC2=N/C(=C(/C#N)C(=O)N3CCCC3)c3ccccc32)cc1 | 43 | -21% | 0.63µM*
Clc1ccc(Cn2cc(/C=N/n3cnnc3)c3ccccc32)cc1 | -10 | -9% | ?
O=C(c1cnccn1)N1CCC2(CCCN(c3cccc(-c4ccccc4)c3)C2)CC1 | . | -9% | -1%
CCCN(CCC)S(=O)(=O)c1ccc(C(=O)N2CCOCC2)cc1 | -12 | -1% | 4%
O=C1c2cccnc2C(=O)N1Cc1ccccc1 | 59 | -15% | 7%
c1ccc2c(c1)CCN(CCCNc1nc3ccccc3n3cnnc13)C2 | -4 | -12% | -5%
O=C(/C(=N/N=C/c1ccc(O)c(O)c1O)c1ccccc1)c1ccccc1 | -21 | 2µM* | 6%
S=C(Nc1ccc(N2CCOCC2)cc1)Nc1ccc2snnc2c1 | . | . | 25µM*
CC(=O)NCCC(Cc1ccccc1)c1ccco1 (stereo not drawn) | -100* | -11% | -6%
COc1ccc(Cc2nnc(-c3cccc(C)c3)o2)cc1OC | 20 | 18µM* | -7%
CCOc1ccc(CC(=O)C2C(=O)CC(C)(C)CC2=O)cc1OCC | 5 | -16% | 7.9µM*
COc1ccc(S(=O)(=O)N2CCSC2c2ccc(OC)c(OC)c2)cc1 (stereo not drawn) | 15 | -17% | ?
Cc1cccc(N2CCN(c3nc4ccccc4n4cnnc34)CC2)c1C | -29 | ? | 64%
OCCN1CCN(CC(O)COc2ccc(C34CC5CC(CC(C5)C3)C4)cc2)CC1 (stereo not drawn) | . | . | -10%

High-throughput results: PubChem, National Center for Advancing Translational Sciences (NCATS)
